Experimental data reported in PubChem BioAssay (Tox21).
Where “and” joins values, the source holds several entries; their conditions need not be identical. Equal values may be shown once. Records with an inconclusive call do not appear. Calls of active or inactive are those of the source. Unless noted, calls follow the shape of the dose curve; as a rule, active = well fitted curve in the direction sought with a large enough effect in the repeat runs; inconclusive = weak or mixed curves; inactive = no such curve, though single readings can be large; an effect the other way counts as inactive or inconclusive.

Experiments:
[1] = molecular target: Retinoic acid receptor RXR-alpha (Homo sapiens) (UniProt P19793); experiment: qHTS assay to identify small molecule agonists of the RXR signaling pathway (AID 1159527; calls by dose curve; also: nearly all actives have a fitted effect of over 35% in size)
In short: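 qHTS of the Tox21 10K library in GeneBLAzer RXR-alpha HEK 293T cells carrying a beta-lactamase reporter […]; 16 hr treatment, 9-cis retinoic acid as agonist control, FRET read-out.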

[2] = qHTS assay to identify small molecule agonists of the RXR signaling pathway - cell viability counter screen (AID 1159529); also: series mostly up to about 77 µM; nearly all actives have a fitted effect of over 50% in size
In short: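 Cell viability is measured by CellTiter-Glo luminescence, 30 min at room temperature, in wells already read for beta-lactamase. Engineered HEK 293T cells (RXR-alpha-UAS-bla) are dosed 16 hr at 37 C. Tetraoctyl ammonium bromide serves as positive control.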

[3] = qHTS assay to identify small molecule antagonists of the retinoid acid receptor (RAR) signaling pathway - cell viability counter screen (AID 1159551); also: nearly all actives have a fitted effect of over 35% in size
In short: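 Cytotoxicity counter screen in C3RL4 cells: 6 h compound exposure with 1 uM retinol (final), viability from cellular ATP by luminescence.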

[4] = qHTS assay to identify small molecule antagonists of the retinoic acid receptor (RAR) signaling pathway (AID 1159552; also: nearly all actives have a fitted effect of over 50% in size)
In short: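 Quantitative HTS in C3RL4 RARE-luciferase reporter cells. Compounds were added with 1 uM (final) retinol; luminescence was read after 6 hr.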

[5] = qHTS assay to identify small molecule antagonists of the estrogen related receptor (ERR) signaling pathway - cell viability counter screen (AID 1224818);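 also: series mostly up to about 46 µM; viability measured after 17.5 h of compound exposure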
In short: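 Cells carrying the ERR pathway reporter were seeded and incubated for 6 hours before compound addition. After a 17.5-hour exposure at 37 C, live-cell protease activity was measured by CellTiter-Fluor fluorescence following 30 minutes of incubation.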

[6] = qHTS assay to identify small molecule antagonists of the estrogen related receptor signaling pathway with the pleiotropic PPARgamma coactivator (PGC) cell viability counter screen (AID 1224822;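 also: series mostly up to about 46 µM; viability read after 17.5 h compound exposure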)
In short: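 Seed PGC/ERR cells (2,000/well); incubate 6 h at 37 C/5% CO2; pin-transfer compounds in DMSO; incubate 17.5 h at 37 C; add CellTiter-Fluor; after 30 min read fluorescence.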

[7] = qHTS assay to identify small molecule antagonists of the estrogen related receptor (ERR) signaling pathway from Tox21 library - cell viability counter screen (AID 1224834); also: nearly all actives have a fitted effect of over 30% in size
In short: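 Cytotoxicity of test substances is gauged in the same ERR cells used for the antagonist screen, after 17.5 h of compound treatment at 37 C, by CellTiter-Fluor fluorescence measured after 30 min.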

[8] = qHTS assay to identify small molecule agonists of the constitutive androstane receptor (CAR) signaling pathway - cell viability counter screen (AID 1224836); also: series mostly up to about 92 µM; nearly all actives have a fitted effect of over 45% in size
In short: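 Counter screen multiplexed with the CAR reporter readout: HepG2 cells co-transfected with hCAR and the CYP2B6-2.2kb construct receive a 15-concentration compound series and 0.75 uM PK11195 (final), then CellTiter-Fluor fluorescence is read after 23 h.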

[9] = qHTS assay to identify small molecule antagonists of the constitutive androstane receptor (CAR) signaling pathway - cell viability counter screen (AID 1224837); also: series mostly up to about 92 µM; nearly all actives have a fitted effect of over 45% in size
In short: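 Multiplexed cytotoxicity read-out for the CAR antagonist screen: double-stable HepG2-CYP2B6-hCAR cells co-treated with 50 nM CITCO (final) and compound over 15 concentrations, incubated 23 hr, then assessed by CellTiter-Fluor fluorescence.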

[10] = molecular target: Nuclear receptor subfamily 1 group I member 3 (Homo sapiens) (UniProt Q14994); experiment: qHTS assay to identify small molecule antagonists of the constitutive androstane receptor (CAR) signaling pathway (AID 1224838); also: nearly all actives have a fitted effect of over 40% in size
In short: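 Compounds were titrated across 15 concentrations onto HepG2 cells double-stably expressing hCAR and a CYP2B6-2.2kb reporter, together with 50 nM CITCO (final). After 24 h at 37 C, luciferase activity was measured by luminescence.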

[11] = molecular target: Nuclear receptor subfamily 1 group I member 3 (Homo sapiens) (UniProt Q14994); experiment: qHTS assay to identify small molecule agonists of the constitutive androstane receptor (CAR) signaling pathway (AID 1224839); also: nearly all actives have a fitted effect of over 15% in size; also: potency is read from the fitted curve at half-maximal effect
In short: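 A 15-concentration quantitative screen uses HepG2 cells co-transfected stably with human CAR and CYP2B6-2.2kb reporter. Treatment lasts 24 h with 0.75 uM PK11195 final present; ONE-Glo luminescence is the signal.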

[12] = qHTS assay to identify small molecule antagonists of the estrogen related receptor signaling pathway with the pleiotropic PPARgamma coactivator (PGC) from Tox21 10K library - cell viability counter screen (AID 1224840; active = well fitted cell-killing curve with a large enough effect in the repeat runs, not every such curve was filed as active; also: nearly all actives have a fitted effect of over 40% in size)
In short: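 Step one, plate 2,000 PGC/ERR cells per well; step two, incubate 6 h at 37 C/5% CO2; step three, pin-transfer compounds; step four, incubate 17.5 h; step five, add CellTiter-Fluor and read fluorescence after 30 min.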

[13] = molecular target: Thyrotropin receptor (Homo sapiens) (UniProt P16473); experiment: qHTS assay to identify small molecule agonists of the thyroid stimulating hormone receptor (TSHR) signaling pathway (AID 1224843; calls by dose curve; also: nearly all actives have a fitted effect of over 45% in size)
In short: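 Cell line HEK293 with TSHR; density 800/well. Exposure 30 min RT. Readout HTRF cAMP (cAMP-d2/anti-cAMP-cryptate), 1 h RT before reading.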

[14] = molecular target: Luciferin 4-monooxygenase (Photinus pyralis) (UniProt P08659); experiment: qHTS assay to identify small molecule inhibitors of firefly luciferase (AID 1224835); also: series mostly up to about 120 µM; nearly all actives have a fitted effect of over 25% in size
In short: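 Quantitative HTS format; KM concentrations of both substrates. Purified P. pyralis FLuc activity quantified from luminescence images.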

[15] = qHTS assay to identify small molecule antagonists of the estrogen related receptor signaling pathway with the pleiotropic PPARgamma coactivator (PGC) from Tox21 10K library (AID 1224841; call rule not given here; also: actives are mostly falling curves and most rising ones were filed inactive; nearly all actives have a fitted effect of over 50% in size; also: potency is read from the fitted curve at half-maximal effect)
In short: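 Antagonism in this quantitative HTS is taken from loss of luciferase signal in PGC/ERR cells. Cells (2,000/well) are treated with compounds in DMSO after a 6 h settling period and read by One-Glo luminescence after 18 h.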

[16] = qHTS assay to identify small molecule agonists of the estrogen related receptor signaling pathway with the pleiotropic PPARgamma coactivator (PGC) from Tox21 10K library (AID 1224842); also: nearly all actives have a fitted effect of over 15% in size
In short: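 PGC/ERR reporter cells (NTP line) were seeded 2,000 per well, rested 6 h at 37 C/5% CO2, then pin-dosed with compounds in DMSO for 18 h at 37 C; luciferase read by One-Glo luminescence after 30 min at room temperature.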

[17] = qHTS assay to identify small molecule agonists of the retinoic acid receptor (RAR) signaling pathway (AID 1159553)
In short: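 Agonist activity was scored in C3RL4 cells bearing a retinoic acid response element luciferase construct. Cells were treated with compounds for 6 hr at 37 C, and luciferase signal was measured as luminescence.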

Measured: Potency

Chain of Thyrotropin receptor (Homo sapiens) (P16473 whole entry, looked up): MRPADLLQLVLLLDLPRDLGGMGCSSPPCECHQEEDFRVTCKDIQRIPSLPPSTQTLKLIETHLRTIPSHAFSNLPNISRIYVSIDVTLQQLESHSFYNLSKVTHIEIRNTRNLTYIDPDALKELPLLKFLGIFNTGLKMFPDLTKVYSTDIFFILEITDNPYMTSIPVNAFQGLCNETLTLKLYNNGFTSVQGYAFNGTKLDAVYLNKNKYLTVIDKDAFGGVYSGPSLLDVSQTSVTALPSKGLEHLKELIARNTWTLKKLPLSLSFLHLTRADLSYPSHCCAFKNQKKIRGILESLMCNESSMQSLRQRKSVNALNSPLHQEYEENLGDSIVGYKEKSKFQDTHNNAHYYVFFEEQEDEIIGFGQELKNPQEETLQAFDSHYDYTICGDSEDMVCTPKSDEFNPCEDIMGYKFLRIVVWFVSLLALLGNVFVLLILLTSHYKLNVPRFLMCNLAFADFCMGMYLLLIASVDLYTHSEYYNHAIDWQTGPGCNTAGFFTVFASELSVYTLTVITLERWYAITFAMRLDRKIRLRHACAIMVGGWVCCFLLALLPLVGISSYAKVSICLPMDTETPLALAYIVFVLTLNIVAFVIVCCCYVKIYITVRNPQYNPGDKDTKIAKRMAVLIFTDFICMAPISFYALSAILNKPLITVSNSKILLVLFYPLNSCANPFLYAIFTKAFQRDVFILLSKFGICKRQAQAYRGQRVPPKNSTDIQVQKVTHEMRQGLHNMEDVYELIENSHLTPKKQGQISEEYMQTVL
Chain of Retinoic acid receptor RXR-alpha (Homo sapiens) (P19793 whole entry, looked up): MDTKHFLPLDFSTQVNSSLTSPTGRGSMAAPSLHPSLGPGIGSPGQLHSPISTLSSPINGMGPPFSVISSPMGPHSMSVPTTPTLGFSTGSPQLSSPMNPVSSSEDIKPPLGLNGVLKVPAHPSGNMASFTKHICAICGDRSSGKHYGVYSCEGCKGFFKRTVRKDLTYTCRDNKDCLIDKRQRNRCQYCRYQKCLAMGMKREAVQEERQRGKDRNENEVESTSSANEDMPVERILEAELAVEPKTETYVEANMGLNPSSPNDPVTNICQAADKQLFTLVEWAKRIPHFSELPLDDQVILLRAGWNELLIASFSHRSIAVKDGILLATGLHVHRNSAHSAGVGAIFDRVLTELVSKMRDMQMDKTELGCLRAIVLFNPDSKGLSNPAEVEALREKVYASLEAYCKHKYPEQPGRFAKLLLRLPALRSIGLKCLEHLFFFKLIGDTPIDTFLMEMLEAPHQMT
Chain of Nuclear receptor subfamily 1 group I member 3 (Homo sapiens) (Q14994 whole entry, looked up): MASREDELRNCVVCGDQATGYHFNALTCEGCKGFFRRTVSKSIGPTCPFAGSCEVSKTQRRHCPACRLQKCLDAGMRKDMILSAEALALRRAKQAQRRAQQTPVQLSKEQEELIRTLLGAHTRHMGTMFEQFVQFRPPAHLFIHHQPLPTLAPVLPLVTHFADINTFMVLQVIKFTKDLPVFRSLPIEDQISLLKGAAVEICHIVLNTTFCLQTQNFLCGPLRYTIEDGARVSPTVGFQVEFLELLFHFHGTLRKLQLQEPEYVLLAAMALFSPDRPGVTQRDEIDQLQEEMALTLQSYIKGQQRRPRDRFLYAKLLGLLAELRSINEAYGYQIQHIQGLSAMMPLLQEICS
Chain of Luciferin 4-monooxygenase (Photinus pyralis) (P08659 whole entry, looked up): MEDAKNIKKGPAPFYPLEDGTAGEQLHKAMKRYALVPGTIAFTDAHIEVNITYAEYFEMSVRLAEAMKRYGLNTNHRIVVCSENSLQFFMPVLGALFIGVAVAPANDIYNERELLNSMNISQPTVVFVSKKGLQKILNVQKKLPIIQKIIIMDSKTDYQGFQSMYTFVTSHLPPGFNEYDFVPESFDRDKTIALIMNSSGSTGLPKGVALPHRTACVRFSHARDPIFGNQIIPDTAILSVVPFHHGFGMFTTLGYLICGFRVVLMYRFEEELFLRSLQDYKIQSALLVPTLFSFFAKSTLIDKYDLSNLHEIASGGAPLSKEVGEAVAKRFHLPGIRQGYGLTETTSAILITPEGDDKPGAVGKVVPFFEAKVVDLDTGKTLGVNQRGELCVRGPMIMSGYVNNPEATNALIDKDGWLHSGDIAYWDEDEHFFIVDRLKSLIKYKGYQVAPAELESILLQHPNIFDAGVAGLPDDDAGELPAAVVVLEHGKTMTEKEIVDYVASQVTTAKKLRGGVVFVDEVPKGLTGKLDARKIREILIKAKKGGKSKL

c1ccc([C@H]2CN3CCSC3=N2)cc1
not listed: [14] | [15] | [16] | [17]
inactive: all other assays above

O=C(O)CCCl
not listed: [5] | [6] | [17]
inactive: all other assays above

Nc1cc(=O)[nH]c(N)n1
not listed: [4] | [15] | [16]
inactive: all other assays above

COc1ccccc1OCC(O)CN1CCN(CC(=O)Nc2c(C)cccc2C)CC1 (configuration not stated)
not listed: [4] | [15] | [16]
inactive: all other assays above

CCCC(=O)O[C@]1(C(=O)CO)CC[C@H]2[C@@H]3CCC4=CC(=O)CC[C@]4(C)[C@H]3[C@@H](O)C[C@@]21C
not listed: [5] | [6] | [17]
inactive: all other assays above

O=Cc1cccc([N+](=O)[O-])c1
active: [15] 24.2 µM
not listed: [4] | [5] | [6] | [13]
inactive: all other assays above

CC(=O)OC/C=C(\C)CC/C=C(\C)CCC=C(C)C
not listed: [5] | [6] | [17]
inactive: all other assays above

Cc1c(O)cccc1O
not listed: [5] | [6] | [13] | [14] | [17]
inactive: all other assays above

NC(=O)c1cn(Cc2c(F)cccc2F)nn1
not listed: [4] | [8] | [14] | [15] | [16]
inactive: all other assays above

OC[C@]1(O)OC[C@@H](O)[C@H](O)[C@@H]1O
not listed: [5] | [6] | [14] | [15] | [16] | [17]
inactive: all other assays above

C=COCC1CCC(CO)CC1 (configuration not stated)
not listed: [5] | [6] | [17]
inactive: all other assays above

CCCCOCCOCCOCc1cc2c(cc1CCC)OCO2
active: [11] 7.79 µM and 11.9 µM
not listed: [13] | [14] | [15] | [16] | [17]
inactive: all other assays above

CC(C)NCC(O)c1ccc(NS(C)(=O)=O)cc1 (configuration not stated)
not listed: [4] | [14] | [15] | [16]
inactive: all other assays above

NCCc1cnc[nH]1
not listed: [4] | [11] | [14] | [15] | [16]
inactive: all other assays above
